# HT1080 IDH1KD tx = toxicity to HT-1080 IDH1 knockdown cells (counter line) | HT-1080 IDH1 knockdown viability, ATP luminescence, 48 h | Potency, µM (doses to about 46.1 µM), for the others: at the highest dose activity, negative = toxicity, usual class: cytotoxic | 360,000 tested, 2% active | AID 686971;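 further: 0% = DMSO wells and -100% = cell-free medium wells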
#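 Knockdown cells (IDH1KD HT-1080) received compounds 2 h after plating at 750 cells/well and were kept 48 h at 37 °C in 5% FBS RPMI. A CellTiter-Glo luminescence read gave % activity for curve fitting.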
# HT1080-NT tox = kills 2HG-producing HT-1080-NT fibrosarcoma cells | HT-1080-NT fibrosarcoma viability, CellTiter-Glo ATP luminescence, 48 h | Potency, µM (doses to about 46.1 µM), for inactives: top-dose activity, negative = less viability, hits mostly cytotoxic | 360,000 tested, 1.6% active | AID 686970;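 further: NT is the 2HG producing partner of a matched IDH1 knockdown line; 0% = DMSO-treated cells and -100% = media-only wells without cells; nearly all actives have a fitted effect of over 55% in size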
#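 Fibrosarcoma NT cells, 750 per well in 5% FBS RPMI, were exposed to compound for 48 hours. Viability: CellTiter-Glo luminescence.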
# MCF10A rerep = induces DNA re-replication in MCF 10a normal breast cells. MCF 10A DNA re-replication, Hoechst nuclear intensity, 48 h. Potency, µM (top dose mostly 46.1 µM), for inactives: at the highest dose activity, positive = re-replication, most hits filed as activators. 350,000 tested, 2.9% active; further: % of control where 0% means no effect; nearly all actives have a fitted effect of over 50% in size
# SW480 rereplic = induces DNA re-replication in SW480 colon adenocarcinoma cells; SW480 DNA re-replication, Hoechst DNA content imaging, 48 h; Potency, µM (doses to about 46.1 µM), without a hit: top-dose re-replication activation, actives largely listed as activators; 340,000 tested, 1.8% active; AID 624297; further: % of control where 0% means no effect; nearly all actives have a fitted effect of over 55% in size
#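 Image-based read-out: total Hoechst fluorescence of nuclei (405 nm excitation, 500-530 nm emission), with hits raising the fraction of high-intensity nuclei. SW480 colon cells incubated 48 hr with compounds at 37 C.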
# KB-3-1 tox = KB-3-1 parental cell cytotoxicity | KB-3-1 viability, CellTiter-Glo ATP luminescence, 72 h | Potency, µM (series often up to 46.1 µM), actives largely listed as cytotoxic | 400,000 tested, 1.4% active | AID 1347075; further: on the % scale 0 is the no-effect control and ±100 the full control effect; nearly all actives have a fitted effect of over 60% in size
#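 Parental KB-3-1 adenocarcinoma cells in phenol-red-free DMEM with 10% FBS were pin-treated with compounds at several concentrations, incubated 72 h at 37 °C, and viability read by CellTiter-Glo luminescence; concentration-effect curves were fitted after normalization.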
# KB-V1 MDR tox = KB-V1 MDR subline cytotoxicity; KB-V1 MDR cells viability, CellTiter-Glo, 72 h; Potency, µM (doses to about 46.1 µM), actives largely listed as cytotoxic; 400,000 tested, 3.4% active; AID 1347076; further: on the % scale 0 is the no-effect control and ±100 the full control effect; nearly all actives have a fitted effect of over 60% in size
#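 KB-V1 MDR subline cells in DMEM (phenol-red free, 10% FBS) exposed to compounds in qHTS concentration series for 72 h at 37 degrees C. Viability read by CellTiter-Glo luminescence; concentration-effect curves fitted after normalization and correction.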
# * hit, by the source's call; i = inactive; ? = inconclusive; . = not tested or not shown; [ ] = remark or other dose. Shown are actives, neighbours in structure and some others; about 8% of the full set was active somewhere. The call rests on the fitted dose curve; in most records, active means well fitted curve in the direction sought with a large enough effect; inconclusive means small, poorly fitted or top-dose-only effect, or another doubt; inactive means no such curve, though single readings can be large; an effect the other way counts as inactive or inconclusive. Potency means the concentration at half of the fitted maximal effect.
SMILES,HT1080 IDH1KD tx,HT1080-NT tox,MCF10A rerep,SW480 rereplic,KB-3-1 tox,KB-V1 MDR tox
COc1c(C(=O)Nc2ccc(Br)cn2)ccc2ccccc12,9.9%,12.5%,5.8%,1.4%,i,i
CN=C(NC(=O)Nc1c(C)cccc1C)NC(=O)Nc1c(C)cccc1C,3.6%,-0.9%,-2.8%,-6.8%,i,i
CC1CN(C(=O)c2ccccc2Oc2ccccc2)CC(C)O1 (stereo unspecified),0.6%,-4.1%,15.6%,8.9%,20.6µM*,i
COCCCNc1nnc(Cc2ccc(Cl)cc2)c(=O)[nH]1,?,0.92µM*,0.517µM*,?,?,i
Cc1ccc(C(=O)C2CCN(S(=O)(=O)c3c(C)noc3C)CC2)cc1,8.4%,22.1%,-0.1%,-124.5%,i,i
CC(C)CC(=O)NC(NC(=S)Nc1ccccc1)C(Cl)(Cl)Cl (stereo unspecified),?,-7.3%,1.1%,10.4%,i,?
Nc1nc2c(ncn2-c2ccccc2)c(=O)[nH]1,-2.0%,-3.7%,-0.4%,-1.2%,i,i
O=C(NC(=O)c1ccccc1O)c1ccc(C(F)(F)F)cc1,14.6µM*,13µM*,27.9%,?,i,i
CC(=O)N1CCN(c2ccc(NC(=O)COc3ccc(Cl)cc3Cl)cc2)CC1,-25.7%,-7.5%,22.6%,2.4%,i,?
CCCc1nnc(NC(=O)c2ccc(S(=O)(=O)N(C)c3ccccc3OC)cc2)s1,-5.1%,-6.0%,?,3.5%,i,14.6µM*
C=CC12C=CC=CN1C(C(=O)OC)=C(C(=O)OC)C(C(=O)OC)=C2C(=O)OC (stereo unspecified),-4.4%,-5.2%,-10.0%,-89.9%,i,18.4µM*
Cc1ccc(S(=O)(=O)NCCNC(=O)c2ccccc2)cc1,1.2%,-0.7%,-3.2%,-2.4%,i,i
Cc1[nH]n(-c2ccccc2)c(=O)c1N=Nc1nccs1,3.98µM*,11.2µM*,?,?,i,?
O=C(c1cccc(S(=O)(=O)N2CCN(c3ccc(F)cc3)CC2)c1)N1CCCC(C(F)(F)F)C1 (stereo unspecified),?,16.4µM*,5.2%,?,?,?
CC(C)(C)n1nnnc1C(c1ccc(F)cc1)N(Cc1ccc(F)cc1)Cc1ccco1 (stereo unspecified),-18.7%,-18.7%,?,22.2%,?,?
CCOc1ccccc1C(=O)NC1CCN(CC(=O)Nc2cc(OC)ccc2OC)CC1,2.6%,12.1%,-2.2%,-14.6%,i,i
COC(=O)c1cccc(NC(=O)CCc2ccccc2)c1,-1.6%,-3.5%,1.8%,-10.0%,i,?
COc1cccc(C2(O)CCN(C(=O)c3cccs3)CC2)c1,0.6%,4.2%,-1.9%,1.2%,i,i
COc1ccc2c(c1)NC(c1ccc(N(C)C)cc1)c1cccn1-2 (stereo unspecified),-18.6%,-10.9%,?,18.4µM*,i,?
Cc1ccc(NC(=O)c2c(C)nc3ccccn23)cc1C,2.9%,9.5%,0.3%,1.7%,i,i
COc1ccc(-c2nn(-c3ccccc3)cc2/C=N/Nc2ccc3ccccc3n2)cc1OC,-2.2%,-4.0%,?,25.9µM*,i,?
C#CCN(C[C@@H]1[C@@H](OC(=O)NCC2CCCCC2)[C@@H](OC(=O)NCC2CCCCC2)Cn2c(=O)ccc(=O)n21)S(=O)(=O)c1ccc(C)cc1,2.59µM*,5.17µM*,.,.,i,i
CCOC(=O)CSc1cc(CS(=O)(=O)c2ccccc2)nc(-c2ccccc2)n1,4.5%,7.2%,-2.1%,4.4%,i,i
Cc1ccc(C(C)C)cc1OCC(=O)Nc1ccc(-n2cnnn2)cc1,3.1%,1.1%,-0.8%,-2.8%,i,i
c1ccc(Cn2nnc3c(Nc4ccc5c(c4)OCO5)nc(C4CC4)nc32)cc1,?,?,10.3µM*,2.0%,i,i
SMILES,HT1080 IDH1KD tx,HT1080-NT tox,MCF10A rerep,SW480 rereplic,KB-3-1 tox,KB-V1 MDR tox
O=C(O)C1(Nc2ccccc2)CCCC1,5.8%,13.2%,-23.2%,-9.9%,i,i
COc1cc2sc3ccc(-c4ccc(N(C)C)nc4)cc3c(=O)c2cc1OC,16.7%,10.9%,11.4%,-10.1%,i,i
Cc1ccc(OCCn2c(C3CC(=O)N(Cc4ccccc4)C3)nc3ccccc32)cc1 (stereo unspecified),-22.1%,-22.7%,11.6µM*,0.7%,?,i
COc1ccccc1CC(NC(C)=O)C(=O)NC1CCN(C(=O)Nc2ccccc2C)CC1 (stereo unspecified),9.1%,-1.7%,1.6%,-1.5%,i,i
CCOc1ccc(CNC(=O)c2cccc(NC(=O)C3=C(C)OCCS3)c2)cc1,-5.7%,-2.8%,-4.3%,-5.2%,i,i
CC(C)COc1ccc2[nH]c3c(c2c1)CCCC3=O,-2.7%,-0.1%,0.4%,-3.9%,0.92µM*,0.184µM*
Cc1nn(-c2ccccc2)c2c1C1(C(=O)N(C)c3ccccc31)N(c1ccccc1)C(=O)N2 (stereo unspecified),14.4%,7.9%,-28.2%,?,i,i
COc1ccccc1NC(=O)C12CC3CC(C1)CC(c1ccc(C)cc1)(C3)C2,-1.1%,-11.8%,7.1%,13.6%,i,16.4µM*
CCOc1ccc(CN2CCN(C3CCC3)CC2CCO)cc1 (stereo unspecified),-4.2%,-4.3%,21.4%,-3.4%,i,i
COc1ccc(CNC(=O)c2cc(S(=O)(=O)N3CCCCC3)ccc2Cl)cc1OC,-18.2%,9.2µM*,0.2%,?,i,i
CCc1nnc(NC(=O)CSc2nnc(-c3cccnc3)n2C)s1,6.8%,17.7%,6.6%,-103.8%,i,i
O=C(CCCN1C(=O)/C(=C/c2ccccc2OC(F)F)SC1=S)Nc1cccnc1,-22.7%,-1.0%,23.1µM*,?,?,?
O=C(NC1CCCCC1)C(c1cccs1)N(C(=O)Cc1c[nH]c2ccccc12)c1ccc(F)cc1 (stereo unspecified),1.5%,-0.8%,0.5%,-0.1%,i,i
O=C(Nc1nc(-c2ccccc2)ns1)c1ccc(Cl)cc1,.,.,.,.,i,i

# From PubChem
